High-throughput results (PubChem BioAssay)
The sample as a whole holds a higher share of hits than the screen did.
Pf Dd2 growth: blocks in vitro growth of P. falciparum Dd2. P. falciparum Dd2 growth, SYBR Green, 72 h. Potency, µM (titrated, usually from 28.9 µM), for inactives: at the highest dose activity, negative = inhibition, most hits filed as inhibitors. 120,000 compounds, 4.3% hits. AID 1347417; active means well fitted inhibition curve with a large enough effect;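 further: plate controls were DMSO vehicle for no effect and reference drug for full effect; nearly all actives have a fitted effect of over 65% in size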
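Infected erythrocytes (Dd2, 0.3% parasitemia, 2.5% hematocrit final) are added to compound in RPMI-1640/Albumax II medium, grown 72 h at 37C in low oxygen, then lysed with saponin/Triton-X containing SYBR Green and read by fluorescence.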
* hit, by the source's call; i = inactive; [ ] = another dose, or the depositor's remark. Potency means the concentration at half of the fitted maximal effect.

SMILES | Pf Dd2 growth
CC(=O)N1CCN(c2ccnc(-c3nnc(C)n3-c3ccccc3)c2)CC1 | -18.0%[44.1 µM]
CC(C)(C)OC(=O)N1CCC(c2c(C(=O)NCc3ccccc3)cnn2-c2ccccc2)CC1 | i
COc1ccc(-c2cn3c(n2)sc2cc(C(=O)Nc4cc(Cl)ccc4C)ccc23)cc1 | -15.6%
CCc1nc(NC(=O)C2CC(=O)N(c3n[nH]c4cc(Br)ccc34)C2)sc1C (centres undefined) | -19.4%
O=C(Cc1cccc(F)c1)N1CCCC(c2nc(C3CCOCC3)no2)C1 (centres undefined) | 21.3%
Cc1ccc(NC(=O)N(Cc2ccc3c(c2)OCO3)C2CCN(Cc3ccccc3)CC2)cc1C | -28.4%
CCOc1ccc(C(=O)c2cn(CC(=O)Nc3ccc(OC)cc3)c3cc4c(cc3c2=O)OCCO4)cc1 | 25.2%
O=C(Cn1cccc1-c1nc(-c2ccc3c(c2)OCO3)no1)Nc1ccc(Cl)cc1 | 2µM*
O=c1n(-c2ccc(Cl)cc2)nc2n1CCN([S+](=O)([O-])c1cccs1)C2 | -11.4%
COc1ccc2[nH]cc(CCNC(=O)CCC[C@H]3NC[C@@H]4C[C@H]3CN(Cc3ccccc3)C4)c2c1 | 10µM*
COc1cc(Cl)cc(CN2CCC3(CCCNC3)C2)c1OC (centres undefined) | 8.91µM*
CCOc1ccccc1NC(=O)Nc1ccc2nc(N3CCN(C)CC3)cc(C)c2c1 | 0.447µM*
O=C1Nc2ccc(-c3cccc(C(F)(F)F)c3)cc2C(=O)N2CCN(C(=O)[C@@H]3CSCN3)C[C@H]12 | i
O=C(c1ccc2c(c1)N(Cc1cccc(Cl)c1)C(=O)c1ccccc1S2=O)N1CCC(Cc2ccccc2)CC1 (centres undefined) | -24.5%
Cc1ccc(C(=O)N2CCc3nc(C4CC4)nc(-c4ccc(Cl)cc4)c3CC2)cc1 | -15.0%
O=C(Nc1ccc2ncnc(N3CCCCC3)c2c1)c1c(F)cccc1Cl | i
Cc1ccc(NC(=O)C2CCCN(S(=O)(=O)c3ccc(F)cc3)C2)cc1 (centres undefined) | i
O=C(c1ccc(Cl)cc1)N1CC2(CCCN(Cc3ccccn3)C2)Cc2ccccc21 (centres undefined) | -29.1%
CCCNC(=O)N1CCC(c2noc(-c3ccccn3)n2)C1 (centres undefined) | 11.2%[5.79 µM]
CN(C)Cc1nnc(C2CCN(C(=O)CCc3ccncc3)CC2)n1C | -0.1%
COc1cccc(CNC(=O)CC2=C3CCCCC3NC2=O)c1OC (centres undefined) | -12.9%
O=C(NCc1cccnc1)c1c(OCC2CC2)cc(=O)n2c1CCCCC2 | -10.1%
CC(=O)Nc1ccc(CN2CCC3(CC2)CC(c2cccnc2)=NO3)cc1 | -8.4%
Cc1ccc(Cn2c(SCc3ccc(C(=O)NCCc4ccccc4)cc3)nc3ccncc32)cc1 | 6.31µM*
COc1ccccc1CC(=O)N1CCC2(CC1)N=C(c1ccc(Cl)cc1)NO2 | -35.5%
SMILES | Pf Dd2 growth
COc1ccc(F)c(-c2nc(CN3CCN(S(N)(=O)=O)CC3)c(C)o2)c1 | -1.1%
CC(=O)N1CCN(c2ncnc3c2CN(c2ccccc2C)C(=O)CN3C)CC1 | -7.3%
C#CCNC(=O)CC[C@H]1CNC(=O)[C@@H]2[C@@H](CCN2Cc2ccc(C)cc2)N1C | i
CCNC(=O)[C@@H]1C[C@H](N)CN1C(=O)c1cnc(-c2cccnc2)nc1C | -5.9%
CCCNC(=O)C1CCN(c2ncnc3c2nc2n3CCCCC2)CC1 | -8.7%
CCOC(=O)c1c(S(=O)(=O)N2CCCC(C(=O)Nc3cc(C)ccc3OC)C2)c(C)n(C)c1C (centres undefined) | 29.4%
Cc1ccc(SCCN(C)c2cc(C3CC(O)C3)nc(N)n2)cc1 (centres undefined) | 5.62µM*
O=C(O)c1cccc(-c2cc(C(F)(F)F)ccc2Cl)c1 | 4.3%
COc1cc(C(=O)N2CCCC2c2nonc2C)ccc1OC1CCN(C(C)=O)CC1 (centres undefined) | -19.4%
CCC1Oc2ccc(NC(=O)COc3ccccc3)cc2CN(Cc2cccc(OC)c2)C1=O (centres undefined) | -3.6%
CC1=C(C(=O)Nc2ccc(C)cc2C)C(c2cc(Br)ccc2F)n2ncc(C(=O)Nc3ccc(C)cc3)c2N1 (centres undefined) | 0.891µM*
O=C1OCCN1C1CCN(Cc2ccc(F)cc2)CC1 | 5.9%[44.1 µM]
CCOC(=O)C1(Cc2cccc(Cl)c2)CCCN(C(=O)c2csc(C(C)=O)c2)C1 (centres undefined) | i
CCCS(=O)(=O)N1CCCC(Cc2noc(-c3ccccc3)n2)C1 (centres undefined) | i
O=C(c1ccccc1OCC1CCCNC1)N1CCCCC1 (centres undefined) | -5.8%
Cc1cc(CNC(=O)[C@@H]2CCC[C@@H](NC(=O)c3ccccc3)CN(C)C(=O)C2)no1 | -1.0%[44.1 µM]
COc1cc(Cl)cc(CN2CCC3(CCOCC3)CC2)c1OC | -22.2%
CN(C)c1ccc(NC(=O)Cn2cccc2-c2nc(-c3ccc4c(c3)OCO4)no2)cc1 | 6.8%
Cc1nc(C)c(C(=O)N2CCC(N3C(=O)C4(CCCC4)C3c3scnc3C)CC2)s1 (centres undefined) | i
CNC(=O)c1noc(CN2CCCC(CCc3ccccc3C(F)(F)F)C2)n1 (centres undefined) | -25.7%
O=C(O)c1cccc2c1CCN2C(=O)c1ccccc1 | -9.5%
COCC(=O)N[C@H]1CCN2C(=O)N(c3ccc(OC(F)(F)F)cc3)C(=O)[C@@H]2C1 | i
CCOc1cc(C2C(C(=O)OC)=C(C)NC3=C2C(=O)c2ccccc23)c(Br)cc1O (centres undefined) | -6.0%
CNC(=O)c1ccc(Nc2nnc(-c3ccc(C)c(S(=O)(=O)N(C)C)c3)c3ccccc23)cc1 | -10.9%
CC(C)(C)OC(=O)N1CCC(c2c(C(=O)N3CCC(c4ccccc4)C3)cnn2-c2ccc(Cl)cc2)CC1 (centres undefined) | 4.47µM*
SMILES | Pf Dd2 growth
CC(C)(C)C1CCc2c(sc(NC(=O)c3cccc(Cl)c3)c2C(N)=O)C1 (centres undefined) | 11.4%
O=C1CCC2(CCN1CC1CC1)CCN(C(=O)C1CC=CC1)CC2 | -0.5%
CC(C)(C)OC(=O)N1CCC(c2c(C(=O)NCc3ccco3)cnn2-c2ccccc2)CC1 | 10µM*
CC(=O)NC1(C)CCN(Cc2ccc(-c3ccc4c(ccn4C)c3)cc2)C1 (centres undefined) | 10µM*
O=C1[C@H]2CN(Cc3ccccc3F)C[C@H]2C(=O)N1Cc1ccc2c(c1)OCO2 | -1.6%
Cc1ccc(-c2nc(C(=O)N3CCN(Cc4ccc5c(c4)OCO5)CC3)no2)cc1 | 11.2µM*
CC1(C)[C@H](Cc2cc(CO)on2)C[C@@H]1NC(=O)C1CCC1 | 1.2%[44.1 µM]
Cc1nc(C)c(C(=O)N2CC(Oc3ccccc3-c3nc(C4CC4)no3)C2)s1 | i
CN(Cc1ccc(F)cc1)Cc1ccc(-c2ccccc2)cc1 | -10.7%[44.1 µM]
COCC1CN(C(C)=O)CC12CCN(Cc1cccc(OC)n1)CC2 (centres undefined) | -8.2%
COc1ccc2nc3n(c2c1)[C@@H](CNS(=O)(=O)c1ccccc1)COC3 | 8.91µM*
Cc1cc(N2CCC(NS(=O)(=O)c3cn(C)c(C)n3)C2=O)ccc1F (centres undefined) | 5.2%
Cc1cc(C)c2nc(N(Cc3cccnc3)C(=O)Cc3ccccc3)sc2c1 | 10µM*
CNS(=O)(=O)c1cccc(C(=O)N2CCCC2c2ccco2)c1 (centres undefined) | -7.5%
